The values below come from PubChem BioAssay (EPA / NIEHS).

Experiment [1] is described as follows: BSK_4H_Eotaxin3: BioMAP Diversity Plus: 4H Assay for Eotaxin 3 Biomarker Activity (AID 2283000).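 On outcome: CCL26 protein level quantified by ELISA in parallel with SRB cytotoxicity check.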 The following applies: primary human endothelial cells (HUVEC); actives raise or lower the signal. An outline of the steps: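 HUVEC, 24 h post-dose, ELISA for Eotaxin-3/CCL26. Gain or loss of signal fitted bidirectionally vs DMSO baseline.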
Read-out in experiment [2]: Intercellular Adhesion Molecule 1 (ICAM1), ICAM1 (gene 3383)
Kind of experiment: BSK_3C_ICAM1: BioMAP Diversity Plus: 3C Assay for Intercellular Adhesion Molecule 1 (ICAM1) Biomarker Activity (AID 2283003). The following applies: primary human endothelial cells (HUVEC); actives raise or lower the signal. A digest of the protocol: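 Human vascular endothelial primary cells, 3C conditions, 24 h treatment. ICAM-1 by ELISA.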

Experiment [3] concerns the target human Retinoic Acid Receptor beta (RARb), RARB (gene 5915) (UniProt P10826). Kind of experiment: ATG_RARb_TRANS: Attagene TRANS-FACTORIAL HepG2 Assay for human Retinoic Acid Receptor beta (AID 2283004; active means hit-call score of the fitted dose curve at least 0.9, where 1 is the maximum). An outline of the steps: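 HepG2 cells transiently transfected with multiplexed GAL4-UAS reporter units expressing chimeric NR–Gal4 fusions; 24 h compound exposure. Reporter mRNA quantified by RT-PCR, 6-FAM labelling, HpaI digestion and capillary electrophoresis; gain-of-signal fitted against DMSO baseline.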

Experiment [4] in a line: BSK_3C_Proliferation: Cell Proliferation Assessment in the BioMAP Diversity Plus: 3C Assay (AID 2283006).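 On AC50: potency may reflect either rise or fall in cell number versus DMSO.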 The following applies: primary human endothelial cells (HUVEC). A digest of the protocol:
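Proliferation of human vascular endothelial primary cells after 48 h dosing, quantified as SRB-stained protein at 560 nm relative to DMSO.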

For experiment [5], the target named is Peroxisome proliferator-activated receptor gamma (Homo sapiens) (UniProt P37231). Description: ATG_PPARg_TRANS: Attagene TRANS-FACTORIAL HepG2 Assay for human Peroxisome Proliferator-activated Receptor-gamma (PPARg) (AID 2283007; active means hit-call score of the fitted dose curve at least 0.9, where 1 is the maximum). An outline of the steps:
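Twenty-four hours after chemical dosing of transiently transfected HepG2 cells, isolated RNA was converted to cDNA, reporter sequences amplified and 6-FAM-labelled, then HpaI-digested and analysed by capillary electrophoresis. Signal increase against DMSO was fitted.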

Experiment [6] concerns the target Nuclear receptor subfamily 1 group I member 2 (Homo sapiens) (UniProt O75469). Description: ATG_PXR_TRANS: Attagene TRANS-FACTORIAL HepG2 Assay for human Pregnane X Receptor (PXR) (AID 2283008; active means hit-call score of the fitted dose curve at least 0.9, where 1 is the maximum). An outline of the steps:
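HepG2 cells transiently transfected with GAL4-UAS reporter units and PXR-Gal4 chimera, exposed 24 h. Reporter mRNA quantified by RT-PCR, fluorescent labelling, HpaI digestion and capillary electrophoresis; gain of signal vs DMSO.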

The target of experiment [7] is human Retinoic Acid Receptor gamma (RARg), RARG (gene 5916) (UniProt P13631). Description: ATG_RARg_TRANS: Attagene TRANS-FACTORIAL HepG2 Assay for human Retinoic Acid Receptor gamma (RARg) (AID 2283009; active means hit-call score of the fitted dose curve at least 0.9, where 1 is the maximum). A digest of the protocol:
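HepG2, RARg-GAL4 TRANS system, 24 h exposure; reporter mRNA by RT-PCR + CE fluorescence; increase over DMSO.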

In experiment [8] the target is human RAR-related Orphan Receptor beta (RORb), RORB (gene 6096) (UniProt Q92753). Description: ATG_RORb_TRANS: Attagene TRANS-FACTORIAL HepG2 Assay for human RAR-related Orphan Receptor beta (RORb) (AID 2283010; active means hit-call score of the fitted dose curve at least 0.9, where 1 is the maximum). A digest of the protocol: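 In this TRANS-format test, human HepG2 cells express chimeric NR-Gal4 fusion proteins driving GAL4-UAS reporters. After 24 h dosing, reporter transcripts are measured by fluorescent RT-PCR/capillary electrophoresis, with DMSO as negative control.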

The target in experiment [9] is Retinoic acid receptor RXR-alpha (Homo sapiens) (UniProt P19793). Kind of experiment: ATG_RXRa_TRANS: Attagene TRANS-FACTORIAL HepG2 Assay for human Retinoid X Receptor alpha (RXRa) (AID 2283012; active means hit-call score of the fitted dose curve at least 0.9, where 1 is the maximum). An outline of the steps: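 Cells (HepG2) carried transiently transfected GAL4-responsive reporter units. Following a 24 h chemical incubation, reporter mRNA induction was read via RT-PCR fragment analysis; DMSO served as negative control and baseline.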

In experiment [10] the target is human Retinoid X Receptor beta (RXRb), RXRB (gene 6257) (UniProt P28702). Description: ATG_RXRb_TRANS: Attagene TRANS-FACTORIAL HepG2 Assay for human Retinoid X Receptor beta (RXRb) (AID 2283013; active means hit-call score of the fitted dose curve at least 0.9, where 1 is the maximum). A digest of the protocol: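 Multiplexed TRANS reporter assay in HepG2; 24 h dosing; reporter mRNA by RT-PCR/CE fluorescence; gain-of-signal relative to DMSO.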
Read-out in experiment [11]: E-selectin (Homo sapiens) (UniProt P16581)
Kind of experiment: BSK_3C_Eselectin: BioMAP Diversity Plus: 3C Assay for Eselectin Biomarker Activity (AID 2283015).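 On outcome: cell surface E-selectin protein quantified by ELISA 24 h after dosing.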 The following applies: primary human endothelial cells (HUVEC); actives raise or lower the signal. A digest of the protocol: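 Primary human umbilical vein endothelial cells (3C system) were dosed with chemical and cell-surface E-selectin measured by ELISA 24 h later. Bidirectional curve fitting used DMSO as negative control and baseline.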

Read-out in experiment [12]: Interleukin-1 alpha (IL1a), IL1A (gene 3552)
Kind of experiment: BSK_BE3C_IL1a: BioMAP Diversity Plus: BE3C Assay for Interleukin-1 alpha (IL1a) Biomarker Activity (AID 2283016). The following applies: primary human bronchial epithelial cells; actives raise or lower the signal. A digest of the protocol: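 Cultures of primary human bronchial epithelial cells receive test chemical. After 24 h, IL-1a is quantified by ELISA, while parallel wells are fixed in TCA and SRB-stained for total protein. Changes in either direction are fitted relative to DMSO.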

Read-out in experiment [13]: Monocyte Chemoattractant Protein-1 (MCP1), CCL2 (gene 6347)
Description: BSK_3C_MCP1: BioMAP Diversity Plus: 3C Assay for Monocyte Chemoattractant Protein-1 (MCP1) Biomarker Activity (AID 2283017). The following applies: primary human endothelial cells (HUVEC); actives raise or lower the signal. A digest of the protocol:
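Primary human umbilical vein endothelial cells (3C system) were exposed to test chemical for 24 h, after which MCP-1 was quantified by ELISA. Activity was fitted bidirectionally against DMSO as negative control and baseline.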

Read-out in experiment [14]: Monocyte Chemoattractant Protein-1 (MCP1), CCL2 (gene 6347)
Description: BSK_4H_MCP1: BioMAP Diversity Plus: 4H Assay for Monocyte Chemoattractant Protein-1 (MCP1) Biomarker Activity (AID 2283018). The following applies: primary human endothelial cells (HUVEC); actives raise or lower the signal. An outline of the steps:
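Readout: MCP-1 ELISA on compound-treated HUVEC, sampled 24 h post-dosing. Baseline and negative control DMSO; bidirectional fit. Overt toxicity checked alongside by sulforhodamine B protein staining at time of biomarker measurement.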

Read-out in experiment [15]: Human Leukocyte Antigen - DR isotype (HLADR), HLA-DRA (gene 3122)
Kind of experiment: BSK_3C_HLADR: BioMAP Diversity Plus: 3C Assay for Human Leukocyte Antigen - DR isotype (HLADR) Biomarker Activity (AID 2283019). The following applies: primary human endothelial cells (HUVEC); actives raise or lower the signal. An outline of the steps: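 Primary human umbilical vein endothelial cells (3C system) were dosed with compound and cell-surface HLA-DR was quantified by ELISA at 24 h. Activity was fitted bidirectionally against DMSO as negative control and baseline.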

Read-out in experiment [16]: Interleukin-8 (IL8), CXCL8 (gene 3576)
Kind of experiment: BSK_3C_IL8: BioMAP Diversity Plus: 3C Assay for Interleukin-8 (IL8) Biomarker Activity (AID 2283020). The following applies: primary human endothelial cells (HUVEC); actives raise or lower the signal. A digest of the protocol:
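Human vascular endothelial cells (umbilical vein) in the 3C system; IL-8 level detected by ELISA at 24 h post-dose, with DMSO as baseline.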

For experiment [17], the target named is human Peroxisome Proliferator-activated Receptor alpha (PPARa), PPARA (gene 5465) (UniProt Q07869). Description: ATG_PPARa_TRANS: Attagene TRANS-FACTORIAL HepG2 Assay for human Peroxisome Proliferator-activated Receptor alpha (PPARa) (AID 2283001; active means hit-call score of the fitted dose curve at least 0.9, where 1 is the maximum). An outline of the steps: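 Reporter transcripts from GAL4-UAS units in transfected HepG2 were quantified 24 h after dosing. Detection used reverse transcription, PCR, fluorescent primer extension and capillary electrophoresis, with DMSO as baseline.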

The target of experiment [18] is human RAR-related Orphan Receptor gamma (RORg), RORC (gene 6097) (UniProt P51449). Kind of experiment: ATG_RORg_TRANS: Attagene TRANS-FACTORIAL HepG2 Assay for human RAR-related Orphan Receptor gamma (RORg) (AID 2283011; active means hit-call score of the fitted dose curve at least 0.9, where 1 is the maximum). An outline of the steps:
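Readout: reporter transcript induction (RT-PCR, fluorescent primer extension, capillary electrophoresis) after 24 h compound exposure of transiently transfected HepG2 cells carrying a RORg-Gal4 chimera and GAL4-UAS reporters; DMSO served as baseline, with increasing signal fitted.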

For experiment [19], the target named is human Peroxisome Proliferator-activated Receptor delta (PPARd), PPARD (gene 5467) (UniProt Q03181). Kind of experiment: ATG_PPARd_TRANS: Attagene TRANS-FACTORIAL HepG2 Assay for human Peroxisome Proliferator-activated Receptor delta (PPARd) (AID 2283002; active means hit-call score of the fitted dose curve at least 0.9, where 1 is the maximum). A digest of the protocol: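 Transient HepG2 transfection (multiple GAL4-UAS RTUs, chimeric receptor-Gal4); 24 h dosing; total RNA → oligo(dT) RT → PCR → 6-FAM primer extension → HpaI cut → CE. Positive direction vs DMSO.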

Experiment [20] addresses human Thyroid Receptor alpha (THRa1), THRA (gene 7067) (UniProt P10827). Description: ATG_THRa1_TRANS: Attagene TRANS-FACTORIAL HepG2 Assay for human Thyroid Receptor alpha (THRa1) (AID 2283014; active means hit-call score of the fitted dose curve at least 0.9, where 1 is the maximum). An outline of the steps:
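HepG2 cells transiently transfected with multiplexed GAL4-UAS reporter units for exogenous chimeric THRa1-Gal4; reporter mRNA measured 24 h after dosing by RT-PCR, 6-FAM labelling, HpaI digestion and capillary electrophoresis. Gain-of-signal fitted versus DMSO baseline.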

SMILES strings stand for the structures. Results filed as inconclusive are left out. Calls of active or inactive are those of the source. How the source made its calls, unless noted: active means hit-call score of the fitted dose curve at least 0.9, where 1 is the maximum; inactive means score below 0.9.

Peroxisome proliferator-activated receptor gamma (Homo sapiens), sequence (P37231 whole entry, looked up): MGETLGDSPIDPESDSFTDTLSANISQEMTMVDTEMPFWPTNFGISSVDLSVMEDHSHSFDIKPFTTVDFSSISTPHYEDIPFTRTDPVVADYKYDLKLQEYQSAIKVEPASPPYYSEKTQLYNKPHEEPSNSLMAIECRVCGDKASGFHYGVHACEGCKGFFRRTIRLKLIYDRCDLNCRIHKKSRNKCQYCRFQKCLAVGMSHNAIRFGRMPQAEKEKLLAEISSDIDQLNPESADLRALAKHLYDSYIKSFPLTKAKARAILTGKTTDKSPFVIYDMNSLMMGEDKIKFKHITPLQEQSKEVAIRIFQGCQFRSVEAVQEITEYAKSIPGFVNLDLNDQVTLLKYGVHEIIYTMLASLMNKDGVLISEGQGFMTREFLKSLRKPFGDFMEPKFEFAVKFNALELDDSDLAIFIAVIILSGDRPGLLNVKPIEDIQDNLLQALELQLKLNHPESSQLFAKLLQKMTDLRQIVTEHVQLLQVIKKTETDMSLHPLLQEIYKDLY
E-selectin (Homo sapiens), sequence (P16581 whole entry, looked up): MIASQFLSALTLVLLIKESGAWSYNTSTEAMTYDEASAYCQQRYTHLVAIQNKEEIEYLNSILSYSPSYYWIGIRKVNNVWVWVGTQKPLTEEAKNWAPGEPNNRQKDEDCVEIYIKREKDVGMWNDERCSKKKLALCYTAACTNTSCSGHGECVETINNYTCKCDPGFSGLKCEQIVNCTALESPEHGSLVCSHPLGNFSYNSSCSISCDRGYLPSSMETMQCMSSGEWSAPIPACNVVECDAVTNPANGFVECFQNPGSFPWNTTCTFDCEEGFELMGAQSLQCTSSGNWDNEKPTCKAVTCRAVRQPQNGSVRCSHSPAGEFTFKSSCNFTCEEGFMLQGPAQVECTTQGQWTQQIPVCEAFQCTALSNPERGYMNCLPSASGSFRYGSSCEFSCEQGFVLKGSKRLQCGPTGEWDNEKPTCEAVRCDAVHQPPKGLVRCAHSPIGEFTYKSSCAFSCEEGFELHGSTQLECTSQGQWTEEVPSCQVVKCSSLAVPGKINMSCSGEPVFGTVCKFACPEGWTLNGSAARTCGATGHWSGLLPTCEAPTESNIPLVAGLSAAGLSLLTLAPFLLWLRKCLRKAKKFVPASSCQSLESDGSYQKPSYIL
human Retinoic Acid Receptor gamma (RARg), RARG (gene 5916), sequence (P13631 whole entry, looked up, the tested form may be a part): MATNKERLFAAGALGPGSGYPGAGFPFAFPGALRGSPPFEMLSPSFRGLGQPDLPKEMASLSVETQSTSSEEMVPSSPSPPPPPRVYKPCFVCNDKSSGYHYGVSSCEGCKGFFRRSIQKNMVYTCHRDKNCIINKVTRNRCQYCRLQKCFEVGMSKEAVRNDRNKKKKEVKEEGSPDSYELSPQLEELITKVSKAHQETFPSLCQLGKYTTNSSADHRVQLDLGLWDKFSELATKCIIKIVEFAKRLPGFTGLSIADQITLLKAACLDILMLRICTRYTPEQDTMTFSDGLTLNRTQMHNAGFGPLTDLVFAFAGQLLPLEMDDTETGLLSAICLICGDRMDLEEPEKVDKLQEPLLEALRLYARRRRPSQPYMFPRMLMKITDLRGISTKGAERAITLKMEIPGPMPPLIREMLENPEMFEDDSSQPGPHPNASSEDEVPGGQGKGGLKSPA
Retinoic acid receptor RXR-alpha (Homo sapiens), sequence (P19793 whole entry, looked up, the tested form may be a part): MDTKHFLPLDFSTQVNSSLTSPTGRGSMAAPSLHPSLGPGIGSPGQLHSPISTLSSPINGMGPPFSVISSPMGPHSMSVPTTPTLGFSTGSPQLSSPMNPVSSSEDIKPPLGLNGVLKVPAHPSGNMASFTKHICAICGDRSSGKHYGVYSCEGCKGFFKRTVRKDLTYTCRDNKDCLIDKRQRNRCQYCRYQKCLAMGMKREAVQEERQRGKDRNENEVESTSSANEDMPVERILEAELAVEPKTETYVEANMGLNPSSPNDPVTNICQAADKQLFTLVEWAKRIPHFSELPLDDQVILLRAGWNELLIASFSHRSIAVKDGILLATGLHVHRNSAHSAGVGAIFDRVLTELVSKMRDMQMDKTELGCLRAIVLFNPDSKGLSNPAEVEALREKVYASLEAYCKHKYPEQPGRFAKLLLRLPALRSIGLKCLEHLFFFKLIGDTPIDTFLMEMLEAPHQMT
human RAR-related Orphan Receptor beta (RORb), RORB (gene 6096), sequence (Q92753 whole entry, looked up, the tested form may be a part): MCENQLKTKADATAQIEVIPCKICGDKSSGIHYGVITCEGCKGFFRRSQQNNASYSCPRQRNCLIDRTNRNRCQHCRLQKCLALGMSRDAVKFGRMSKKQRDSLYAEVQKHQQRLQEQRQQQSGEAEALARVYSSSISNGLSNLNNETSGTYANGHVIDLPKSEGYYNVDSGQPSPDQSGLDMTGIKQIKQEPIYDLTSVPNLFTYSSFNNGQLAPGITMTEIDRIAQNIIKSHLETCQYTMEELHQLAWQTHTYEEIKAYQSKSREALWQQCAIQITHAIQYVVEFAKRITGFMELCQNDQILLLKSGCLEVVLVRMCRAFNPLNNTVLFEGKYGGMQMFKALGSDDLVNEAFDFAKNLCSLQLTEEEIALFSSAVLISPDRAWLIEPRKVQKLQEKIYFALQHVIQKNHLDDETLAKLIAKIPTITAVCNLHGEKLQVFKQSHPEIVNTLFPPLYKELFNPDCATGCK
Nuclear receptor subfamily 1 group I member 2 (Homo sapiens), sequence (O75469 whole entry, looked up, the tested form may be a part): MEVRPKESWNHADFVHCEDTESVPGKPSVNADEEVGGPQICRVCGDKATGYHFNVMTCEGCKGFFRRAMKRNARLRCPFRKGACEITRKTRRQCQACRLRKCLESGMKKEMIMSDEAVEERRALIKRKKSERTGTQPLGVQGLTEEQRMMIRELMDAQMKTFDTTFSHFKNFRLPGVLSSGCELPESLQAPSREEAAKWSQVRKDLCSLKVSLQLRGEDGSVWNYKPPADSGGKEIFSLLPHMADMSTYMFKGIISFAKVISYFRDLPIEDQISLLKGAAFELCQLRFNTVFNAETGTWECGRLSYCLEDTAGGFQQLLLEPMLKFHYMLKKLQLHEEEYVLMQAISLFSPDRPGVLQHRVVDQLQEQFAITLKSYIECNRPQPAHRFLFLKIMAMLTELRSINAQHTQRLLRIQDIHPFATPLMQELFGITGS
human Retinoic Acid Receptor beta (RARb), RARB (gene 5915), sequence (P10826 whole entry, looked up, the tested form may be a part): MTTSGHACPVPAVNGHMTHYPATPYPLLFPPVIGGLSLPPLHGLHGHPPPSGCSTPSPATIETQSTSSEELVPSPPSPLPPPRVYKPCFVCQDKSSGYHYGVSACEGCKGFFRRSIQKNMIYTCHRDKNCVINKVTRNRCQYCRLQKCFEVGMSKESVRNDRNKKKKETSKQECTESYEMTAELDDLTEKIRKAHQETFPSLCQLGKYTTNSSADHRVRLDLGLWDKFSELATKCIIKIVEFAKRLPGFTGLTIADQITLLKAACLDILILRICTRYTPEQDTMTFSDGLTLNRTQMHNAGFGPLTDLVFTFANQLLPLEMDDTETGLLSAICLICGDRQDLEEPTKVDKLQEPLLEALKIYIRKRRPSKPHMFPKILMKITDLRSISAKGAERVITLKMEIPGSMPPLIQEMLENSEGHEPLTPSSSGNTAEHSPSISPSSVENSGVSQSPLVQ
human Peroxisome Proliferator-activated Receptor delta (PPARd), PPARD (gene 5467), sequence (Q03181 whole entry, looked up, the tested form may be a part): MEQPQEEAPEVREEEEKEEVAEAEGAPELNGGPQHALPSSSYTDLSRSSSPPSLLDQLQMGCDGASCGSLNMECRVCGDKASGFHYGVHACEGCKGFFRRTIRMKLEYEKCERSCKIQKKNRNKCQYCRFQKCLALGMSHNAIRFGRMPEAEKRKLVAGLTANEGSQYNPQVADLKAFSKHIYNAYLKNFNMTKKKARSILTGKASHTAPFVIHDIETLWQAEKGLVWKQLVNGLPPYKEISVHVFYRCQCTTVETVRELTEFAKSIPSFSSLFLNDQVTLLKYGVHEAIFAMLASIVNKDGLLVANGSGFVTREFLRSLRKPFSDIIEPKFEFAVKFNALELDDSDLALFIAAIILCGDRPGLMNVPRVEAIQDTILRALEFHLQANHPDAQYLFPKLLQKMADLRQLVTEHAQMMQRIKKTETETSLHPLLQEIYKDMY
human Thyroid Receptor alpha (THRa1), THRA (gene 7067), sequence (P10827 whole entry, looked up, the tested form may be a part): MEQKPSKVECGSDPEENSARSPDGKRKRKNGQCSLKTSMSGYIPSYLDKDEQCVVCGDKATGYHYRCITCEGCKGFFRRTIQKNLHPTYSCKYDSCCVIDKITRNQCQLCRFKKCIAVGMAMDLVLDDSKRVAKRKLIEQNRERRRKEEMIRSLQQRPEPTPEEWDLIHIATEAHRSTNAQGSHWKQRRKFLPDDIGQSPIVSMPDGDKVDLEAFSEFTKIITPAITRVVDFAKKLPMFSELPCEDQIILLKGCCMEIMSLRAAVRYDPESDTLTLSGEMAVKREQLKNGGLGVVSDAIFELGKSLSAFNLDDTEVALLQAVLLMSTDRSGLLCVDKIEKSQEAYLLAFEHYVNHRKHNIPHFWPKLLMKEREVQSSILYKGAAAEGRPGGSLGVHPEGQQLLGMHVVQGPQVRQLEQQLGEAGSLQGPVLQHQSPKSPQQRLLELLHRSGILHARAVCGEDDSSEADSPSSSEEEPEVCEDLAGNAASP
human RAR-related Orphan Receptor gamma (RORg), RORC (gene 6097), sequence (P51449 whole entry, looked up, the tested form may be a part): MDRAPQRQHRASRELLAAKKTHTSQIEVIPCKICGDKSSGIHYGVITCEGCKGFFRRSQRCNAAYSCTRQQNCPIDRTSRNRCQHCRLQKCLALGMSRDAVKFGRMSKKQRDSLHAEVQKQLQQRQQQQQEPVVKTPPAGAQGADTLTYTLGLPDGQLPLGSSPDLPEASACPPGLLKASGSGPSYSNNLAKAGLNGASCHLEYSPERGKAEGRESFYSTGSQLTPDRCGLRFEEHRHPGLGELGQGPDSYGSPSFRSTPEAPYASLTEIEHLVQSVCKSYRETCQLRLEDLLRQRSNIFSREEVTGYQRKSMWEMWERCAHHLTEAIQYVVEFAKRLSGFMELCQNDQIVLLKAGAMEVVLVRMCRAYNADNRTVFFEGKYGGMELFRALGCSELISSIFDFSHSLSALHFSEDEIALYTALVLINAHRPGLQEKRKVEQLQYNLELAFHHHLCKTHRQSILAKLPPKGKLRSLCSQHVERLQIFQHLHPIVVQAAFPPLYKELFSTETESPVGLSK

In the case of `CCCSP(=O)(OCC)SCCC`, the outcome in [1], in [2], in experiment [3], in [4], in experiment [5] and in [6] was inactive. Further, the call in [7], in [8], in experiment [9], in experiment [10], in experiment [11] and in [12] was inactive. Besides, the outcome in experiment [13], in [14], in [15] and in experiment [16] was inactive.
As a reminder, the AC50 is the concentration giving half of the maximal activity seen. For `CC[C@H](C)[C@H]1O[C@]2(C=C[C@@H]1C)C[C@@H]1C[C@@H](C/C=C(\C)[C@@H](O[C@H]3C[C@H](OC)[C@@H](O[C@H]4C[C@H](OC)[C@@H](NC)[C@H](C)O4)[C@H](C)O3)[C@@H](C)/C=C/C=C3\CO[C@@H]4[C@H](O)C(C)=C[C@@H](C(=O)O1)[C@]34O)O2`, the AC50 is 5.75 µM (active) in experiment [1]; 9.48 µM (active) in experiment [2]; 1.68 µM (active) in experiment [4]; 8.63 µM (active) in [11]; 7.71 µM (active) in experiment [12]; 3.66 µM (active) in experiment [13]. Moreover, the AC50 is 2.88 µM (active) in experiment [14], 3.38 µM (active) in [15] and 6.22 µM (active) in experiment [16]. For the same compound, the outcome in experiment [17], in [5], in experiment [8], in experiment [18] and in experiment [9] was inactive.
Turning to `COP(=O)(OC)OC(Br)C(Cl)(Cl)Br` (stereo not drawn), the AC50 is 33.2 µM (active) in experiment [1]; 36.4 µM (active) in [2]; 16 µM (active) in experiment [4]; 30.1 µM (active) in [11]; 29.8 µM (active) in experiment [12]; 35.6 µM (active) in experiment [13]. Also, the values for the AC50 in [14], in experiment [15] and in [16] were 30.1 µM (active), 14.9 µM (active) and 34.9 µM (active), respectively. The result in experiment [19], in experiment [5] and in experiment [7] was inactive.
Turning to `FC(F)C(F)(F)OCC(Cn1cncn1)c1ccc(Cl)cc1Cl` (stereo not drawn), the AC50 in [1] was 28.4 µM (active); in experiment [4], 20 µM (active); in experiment [14], 23.2 µM (active); in experiment [15], 26.9 µM (active). Further, the compound was classed as inactive in experiment [19], in experiment [2], in experiment [3], in [5], in experiment [6] and in experiment [7]. For the same compound, the compound was called inactive in experiment [9], in [20], in experiment [11], in experiment [12], in [13] and in [16].
